Assay outcomes from PubChem BioAssay.
Most compounds without a hit are left out; they make up all but 7.4% or so of the library.
SMN2 splice enh – qHTS Assay for Enhancers of SMN2 Splice Variant Expression; HEK293 SMN2-luciferase splicing reporter, luminescence, 30-36 h; Potency, µM (highest dose often 46.1 µM), usual class: activators; hit rate 2.8% among 210,000; AID 1458, 2008; note: nearly all actives have a fitted effect of over 55% in size
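qHTS luciferase splicing reporter: luminescence rises when SMN2 exon 7 is included in transfected HEK293 cells. Compound exposure lasted 30-36 h at 37C, with 4.5 mM final sodium butyrate as control, followed by a ONE-Glo read.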
p53 reactivator – qHTS assay for re-activators of p53 using a Luc reporter; hit rate 0.063% among 320,000; Potency, µM (doses to about 92.2 µM), usual class: activators; H1299 p53-A138V BP100-luciferase reporter, luminescence, 24 h; AID 504706, 2011; note: nearly all actives have a fitted effect of over 45% in size
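p53-null H1299 cells stably carrying temperature-sensitive p53-A138V and a BP100-luciferase reporter were pinned with compounds (4-point, 1:5 series) and held 24 hrs at 37 deg C. Luminescence was read 10 min after detection reagent.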
ELG1 genotox – qHTS screen for small molecules that induce genotoxicity in human embryonic kidney (HEK293T) cells expressing luciferase-tagged ELG1; HEK293T ELG1-luciferase reporter, luminescence, 16 h; Potency, µM (titrated, usually from 46 µM), hits mostly activators; AID 504466, 2011; hit rate 1.3% among 330,000; note: nearly all actives have a fitted effect of over 60% in size
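After overnight (16 hr) compound treatment at 37 °C, ELG1-luciferase HEK293T cells were lysed with ONE-Glo; luminescence quantified 30 min later at room temperature.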
NPC1 prom act – qHTS Assay for NPC1 Promoter Activators; Huh7 NPC1 promoter luciferase reporter, 24 h; Potency, µM (highest dose often 9.22 µM), hits mostly activators; hit rate 2.4% among 320,000; AID 485313, 2010; note: nearly all actives have a fitted effect of over 60% in size
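Huh7 cells stably carrying NPC1 promoter–luciferase, plated in Opti-MEM with 10% FBS for 2 h, were exposed to compound in DMSO for 24 h at 37 °C; luciferase reagent was added for 10 min and luminescence read.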
FLuc modulator – qHTS profiling assay for firefly luciferase inhibitor/activator using purifed enzyme and Km concentrations of substrates (counterscreen for miR-21 project); AID 588342, 2011; hit rate 6.9% among 360,000; Luciferin 4-monooxygenase (Photinus pyralis), P08659; Potency, µM (highest dose often 57.5 µM), most hits filed as inhibitors; purified FLuc, Km substrates, luminescence inhibition; note: nearly all actives have a fitted effect of over 55% in size
Target sequence (P08659 whole entry, looked up): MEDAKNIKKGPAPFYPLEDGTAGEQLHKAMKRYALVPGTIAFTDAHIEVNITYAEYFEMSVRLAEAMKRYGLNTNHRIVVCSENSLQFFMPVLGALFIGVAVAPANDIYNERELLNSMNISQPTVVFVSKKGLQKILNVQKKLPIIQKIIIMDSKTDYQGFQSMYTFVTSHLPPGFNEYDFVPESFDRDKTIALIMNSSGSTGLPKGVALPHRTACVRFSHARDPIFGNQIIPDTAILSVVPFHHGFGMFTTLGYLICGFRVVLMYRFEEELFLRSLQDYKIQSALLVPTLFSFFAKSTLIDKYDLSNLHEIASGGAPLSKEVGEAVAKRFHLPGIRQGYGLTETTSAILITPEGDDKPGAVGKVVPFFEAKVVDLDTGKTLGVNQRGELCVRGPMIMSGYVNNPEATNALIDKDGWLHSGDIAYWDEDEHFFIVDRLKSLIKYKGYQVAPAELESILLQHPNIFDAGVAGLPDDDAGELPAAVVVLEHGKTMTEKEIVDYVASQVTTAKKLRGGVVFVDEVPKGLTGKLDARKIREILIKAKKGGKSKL
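Biochemical qHTS of compounds, final roughly 60 µM downward over six points, against 10 nM purified firefly luciferase using Km concentrations of substrates (10 uM D-luciferin, 10 uM ATP) in Tris acetate pH 7.5 buffer; luminescence output.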
Rab9 promoter act – qHTS Assay for Rab9 Promoter Activators; Huh7 Rab9 promoter-luciferase reporter, luminescence, 24 h; Potency, µM (top dose mostly 9.22 µM), most hits filed as activators; hit rate 2.8% among 320,000; AID 485297, 2010; note: nearly all actives have a fitted effect of over 60% in size
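Using Huh7 cells stably transfected with Rab9 promoter–luciferase, compounds were incubated 24 h at 37 °C, 5% CO2; luciferase luminescence was read 10 min after reagent addition.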
A number is an active result; - = inactive; ? = inconclusive; . = not tested or not shown; [ ] = another dose, or the depositor's remark. Calls come from the whole dose curve; as a rule, active = well fitted curve in the direction sought with a large enough effect; inconclusive = small, poorly fitted or top-dose-only effect, or another doubt; inactive = no such curve, though single readings can be large; an effect the other way counts as inactive or inconclusive.

SMILES | SMN2 splice enh | p53 reactivator | ELG1 genotox | NPC1 prom act | FLuc modulator | Rab9 promoter act
Cc1noc(C)c1C(=O)Nc1sc(C)c(-c2ccccc2)c1C#N | - | - | - | - | - | -
Cc1ccc(C(=O)CSc2nccn2-c2ccccc2)cc1 | - | - | - | - | ? | -
Cc1cccc(C(=O)O/N=C(\c2ccccc2)c2cccnc2)c1 | - | - | - | - | ? | -
CC(=O)c1cccc(NC(=O)c2ccc(C)o2)c1 | - | - | - | - | ? | -
CCN(C(=O)Cn1nc(Cc2ccncc2)c2ccccc2c1=O)c1cccc(C(F)(F)F)c1 | - | . | . | . | - | .
Cc1ccc2cccc(N=Cc3c(C)[nH]n(-c4ccccc4)c3=O)c2n1 | . | - | ? | - | 16.9µM | -
CCOC(=O)c1ccc(-c2ccc(/C=N/NC(=O)CN(c3ccccc3Br)S(C)(=O)=O)o2)cc1 | 11µM | - | - | ? | - | ?
CCc1nnc(NC(=O)/C=C/c2ccco2)s1 | 12.6µM | ? | ? | ? | ? | 1.78µM
O=C(Nc1ccc(O)cc1)/C(=C\C=C\c1ccccc1)NC(=O)c1ccccc1 | . | - | - | - | 9.5µM | -
COC(=O)c1c(-c2cccs2)csc1NC(=O)COc1ccccc1 | . | . | . | . | 6.7µM | .
COc1ccc2c(=O)c(-c3nc(C)cs3)coc2c1 | 4.47µM | - | ? | 0.631µM | 0.757µM | 1.26µM
Clc1ncnc2c1oc1ccccc12 | 13µM | ? | ? | - | 9.5µM | -
O=C(CCSc1ccccc1)N1CCOCC1 | 13µM | - | 8.2µM | 2.8µM | 19µM | 2.8µM
COC(=O)CC1C(C)(C)C(OC(C)=O)C2[C@H](OC(C)=O)[C@]34O[C@]2(O)[C@]1(C)C3CC[C@]1(C)C4=CC(=O)OC1c1ccoc1 (some centres undefined) | - | . | . | . | . | .
CSC1=NC(=O)/C(=C\c2cccc3ccccc23)S1 | - | - | - | - | 7.57µM | -
O=C1C2C3C=CC(C3)C2C(=O)N1CCCCCCN1C(=O)C2C3C=CC(C3)C2C1=O (centres undefined) | . | - | ? | - | 4.3µM | 4µM
CCc1ccc(-n2c(CCC(=O)O)ccc2-c2ccc(F)cc2)cc1 | - | . | . | . | ? | .
O=C(NC1CCCCC1)c1cc(-c2ccc(F)cc2)on1 | . | - | - | 1.4µM | - | 3.2µM
COc1ccccc1NC(=O)[C@@H]1CCCN1S(=O)(=O)c1ccc(Cl)cc1 | . | - | - | . | . | .
Cc1ccc2nc(NCc3ccccc3)c(C#N)cc2c1 | . | - | - | - | - | -
Cc1ccc(S(=O)(=O)NCC(C)n2nc(C)nc2C)cc1 (centres undefined) | . | - | - | - | - | -
O=C(N/N=C/c1cccnc1)c1ccc(F)cc1 | . | - | - | - | 13µM | ?
CCCSc1nnc(-c2c[nH]c3ccccc23)n1C | - | ? | ? | - | 15µM | -
CCc1ccc(C(=O)/C=C/c2cnn(C)c2C)s1 | 13µM | ? | 13µM | 4µM | 0.6µM | 3.5µM
O=C1NC(c2ccccc2)=CC(c2ccccc2O)N1 (centres undefined) | . | - | - | - | - | -
SMILES | SMN2 splice enh | p53 reactivator | ELG1 genotox | NPC1 prom act | FLuc modulator | Rab9 promoter act
COc1ccc(Cl)cc1NC(=O)CSc1nc(-c2ccccc2)cc(=O)[nH]1 | . | . | - | - | - | -
Cc1ccc2c(c1)NC(=O)c1cccnc1N2 | 11µM | - | ? | 3.2µM | 12µM | ?
O=C(COc1cc(Cl)c(Cl)cc1Cl)Nc1cccc(O)c1 | . | ? | ? | - | 1.07µM | -
CC(C)(C)NS(=O)(=O)c1cccc(S(=O)(=O)c2cccc(S(=O)(=O)NC(C)(C)C)c2)c1 | 14.1µM | ? | ? | 2.51µM | 5.36µM | 1.58µM
Cc1ccc(NC(=O)CNC(=O)c2ccc3c(c2)OCO3)nc1 | . | - | - | - | - | -
CCc1ccc2nc(N3CCC(C(=O)O)CC3)sc2c1 | ? | . | . | . | 0.21µM | .
Cn1c(SCC(=O)N2CC(=O)Nc3ccccc32)nnc1C(F)(F)F | . | - | - | - | - | -
Cc1ccc(/C(O)=C2/C(=O)C(=O)N(Cc3cccnc3)C2c2ccccn2)cc1 (centres undefined) | ? | - | - | - | - | -
CS(=O)(=O)c1ccccc1C(=O)Nc1ccc(-c2nc3ccccc3[nH]2)cc1 | . | - | - | ? | 13µM | 3.5µM
Cc1c(N=Cc2nc3ccccc3[nH]2)c(=O)n(-c2ccccc2)n1C | - | - | - | - | 13µM | -
N#Cc1cccc(-c2csc(N3CCC(C(N)=O)CC3)n2)c1 | . | . | . | . | - | .
COc1ccc(C(=O)N/N=C(/C)c2cccc(NC(=O)c3ccncc3)c2)cc1OC | . | - | - | - | ? | -
CCc1ccc2c(c1)c(=O)c(C(=O)c1ccccc1)cn2CC(=O)Nc1ccc(C)c(Cl)c1 | - | . | . | . | - | .
CCOC(=O)CSc1nc(-c2ccc3c(c2)OCO3)ccc1C#N | - | ? | ? | 2.5µM | 5.4µM | 0.79µM
COc1cc(NC(=O)c2nccnc2N)cc(C(=O)Nc2cccc(C(F)(F)F)c2)c1 | . | - | - | - | 11µM | -
O=C(CN1C(=O)S/C(=C/c2cccs2)C1=O)N1CCCC1 | . | - | - | - | - | -
CC(=O)Nc1cccc(C(=O)/C=C/c2cccs2)c1 | - | ? | - | - | 13µM | ?
CCc1c(C)sc2c1CCN(C(=O)Nc1cc(Cl)c(OC)cc1OC)C2c1ccccc1 (centres undefined) | . | . | . | . | - | .
O=C(O)c1ccc(NC(=O)c2cccc(NC(=O)c3cccs3)c2)cc1 | . | - | - | - | ? | -
CCCCN(C)CCCNC(=O)c1ccc2nc(N3CCCCC3)sc2c1 | - | . | . | . | - | .
COc1ccccc1NC(=S)N/N=C/c1cccc(C)c1 | ? | - | - | - | - | -
Cc1nc(-c2ccccc2Cl)sc1C(=O)/C=C/N(C)C | ? | - | ? | 3.2µM | 17µM | 1.8µM
O=C(Cn1nnc(-c2cccc(C(F)(F)F)c2)n1)N1CCOCC1 | - | - | - | - | - | -
CCc1ccccc1NC(=O)c1ccc(-n2c(C)ccc2C)cc1 | - | - | - | - | - | -
CC1CC(OC(=O)c2ccccc2O)CC(C)(C)C1 (centres undefined) | - | . | . | . | . | .
O=C(/C=C\c1ccco1)Nc1nc(-c2ccccc2)cs1 | ? | ? | - | - | 12µM | ?
O=C1c2cccc3cccc(c23)C(=O)N1CCc1ccccc1 | 14µM | - | - | - | 13µM | ?
O=C(CSc1ccc(-c2nc3ccccc3[nH]2)cn1)Nc1ccc2c(c1)OCCO2 | - | ? | - | - | ? | ?
Cc1ccc(OCC(=O)Nc2cccc(-c3nc4ccccc4s3)c2)cc1 | . | . | . | . | 9.53µM | .
